Bioassay records: PubChem, National Center for Advancing Translational Sciences (NCATS)
POLI inh: qHTS for Inhibitors of Polymerase Iota | DNA polymerase iota (Homo sapiens), Q9UNA4 | Pol iota fluorescent replication assay, 10 min | Potency, µM (highest dose often 115 µM), for inactives: at the highest dose activity, negative = inhibition, most hits filed as inhibitors | 1% of 390,000 active
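Fluorescent replication assay read twice, at 0 min and 10 min after adding 50 nM (final) substrate. Enzyme (10 nM) and compounds were first incubated 15 min at room temperature; enzyme-free buffer wells were negative controls.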
Pol eta inh: qHTS for Inhibitors of Polymerase Eta | DNA polymerase eta (Homo sapiens), Q9Y253 | recombinant Pol eta, fluorescent DNA replication assay | Potency, µM (top dose mostly 114 µM), for inactives: at the highest dose activity change, negative = inhibition, most hits filed as inhibitors | 1.2% of 390,000 active; further: on the % scale 0 is the no-effect control and ±100 the full control effect
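Pol eta at 10 nM preincubated with compounds 15 min at room temperature; reaction started with fluorescent substrate (50 nM final) and read kinetically at 0 and 10 min.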
POLB inh: qHTS Assay for Inhibitors of DNA Polymerase Beta; AID 485314, 2010; Pol beta primer extension/strand displacement, fluorescence kinetic; Potency, µM (titrated, usually from 114 µM), for the others: top-dose activity change, negative = inhibition, actives largely listed as inhibitors; 1.3% of 340,000 active; further: on the % scale 0 is the no-effect control and ±100 the full control effect
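Reaction started by 50 nM substrate onto compound-treated Pol beta (10 nM, 15 min preincubation, room temperature); plates read at 0 min and 10 min. Normalized concentration-effect data fitted by four-parameter Hill equation.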
Pol kappa inh: qHTS for Inhibitors of Polymerase Kappa; AID 588579, 2011; 0.53% of 400,000 active; Potency, µM (top dose mostly 107 µM), for inactives: at the top dose activity, negative = inhibition, usual class: inhibitors; purified Pol kappa, fluorescent DNA synthesis assay, 10 min; DNA polymerase kappa (Homo sapiens), Q9UBT6; further: on the % scale 0 is the no-effect control and ±100 the full control effect
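Kinetic fluorescence screen: compound preincubated 15 min RT with 10 nM enzyme; 50 nM substrate (final) initiates; reads at 0/10 min.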
TDP1 block: qHTS Assay for Inhibitors of Tyrosyl-DNA Phosphodiesterase (TDP1) | Tyrosyl-DNA phosphodiesterase 1 (Homo sapiens), Q9NUW8 | recombinant TDP1, AlphaScreen DNA substrate cleavage | Potency, µM (titrated, usually from 130 µM), inactives show at the top dose activity change, negative = inhibition, actives largely listed as inhibitors | 0.28% of 350,000 active; further: on the % scale 0 is the no-effect control and ±100 the full control effect; nearly all actives have a fitted effect of over 40% in size
Target sequence (Q9NUW8 whole entry, looked up): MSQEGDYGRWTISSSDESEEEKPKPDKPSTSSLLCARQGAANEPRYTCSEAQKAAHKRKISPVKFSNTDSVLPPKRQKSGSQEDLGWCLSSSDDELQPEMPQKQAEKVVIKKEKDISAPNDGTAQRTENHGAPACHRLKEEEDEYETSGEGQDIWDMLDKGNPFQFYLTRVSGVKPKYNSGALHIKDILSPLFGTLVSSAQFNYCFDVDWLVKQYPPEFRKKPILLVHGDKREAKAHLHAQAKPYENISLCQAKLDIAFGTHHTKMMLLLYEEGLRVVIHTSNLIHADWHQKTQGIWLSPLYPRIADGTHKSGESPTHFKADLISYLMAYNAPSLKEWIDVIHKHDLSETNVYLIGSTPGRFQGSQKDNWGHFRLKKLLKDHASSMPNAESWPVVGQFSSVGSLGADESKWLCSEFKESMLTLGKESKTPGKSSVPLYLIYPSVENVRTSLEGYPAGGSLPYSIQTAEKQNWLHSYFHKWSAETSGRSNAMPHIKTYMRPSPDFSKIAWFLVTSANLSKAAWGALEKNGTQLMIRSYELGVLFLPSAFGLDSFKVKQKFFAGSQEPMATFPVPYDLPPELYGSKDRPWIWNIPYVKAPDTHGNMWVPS
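Signal: AlphaScreen proximity between streptavidin donor and anti-FITC acceptor beads on intact substrate. Reaction: Tdp1 1 nM, substrate 15 nM final, 5 min RT after 15 min compound preincubation.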
* marks the source's active call; other numbers are inactive results; u = inconclusive; x = not tested or not shown; ! = not confirmed by another sample; [ ] = remark or other dose. Hits are enriched below; roughly 2.4% of the tested compounds scored in any of these assays. The call rests on the fitted dose curve; in most records, active means well fitted curve in the direction sought with a large enough effect; inconclusive means small, poorly fitted or top-dose-only effect, or another doubt; inactive means no such curve, though single readings can be large; an effect the other way counts as inactive or inconclusive. Potency means the concentration at half of the fitted maximal effect.

SMILES | POLI inh | Pol eta inh | POLB inh | Pol kappa inh | TDP1 block
CCCn1nc(C(=O)NCCc2ccc(S(N)(=O)=O)cc2)c2ccccc2c1=O | -10.2%[58.9 µM] | -4.8% | 14.5% | -9.6% | 4.2%
Cc1ccc(-n2ncc(C(=O)NCc3cccs3)c2C2CCN(C(=O)OC(C)(C)C)CC2)cc1 | 10.0% | -13.2% | -20.0% | -16.9% | 4.2%
Cc1ccc(S(=O)(=O)c2nnn3c2nc(N2CCC(C)CC2)c2cc(Cl)ccc23)cc1C | 19.5% | -15.5% | 2.5% | 3.1% | 0.0%
Cc1ccc(Cn2c(/C=C/c3ccco3)nc3ccccc32)cc1 | -15.8% | -16.7% | u | -12.6% | -2.6%
COc1ccc(OC)c(/C=C/c2c3ccccc3cc[n+]2C)c1 | 43.8% | x | x | -19.6% | x
COc1ccc(/C=C2\SC(=O)N(CC(=O)Nc3ccc(O)cc3)C2=O)cc1OC | u | -10.5% | 28.8% | 1.7% | x
COc1ccc2c(c1)CC(C(=O)NCCCN1CCN(c3ccc(F)cc3)CC1)CO2 (centres undefined) | 26.9% | -13.2% | 23.1% | -9.3%[60.1 µM] | 6.5%
CC(C)CCN1C(=O)c2ccc(C(=O)Nc3ccc(Br)cc3C(=O)O)cc2C1=O | u | 31.6µM* | -2.5% | -34.5% | 3.1%
Cc1ccc(N(CC(O)COCc2ccco2)S(=O)(=O)c2ccc(C)cc2)cc1 (centres undefined) | u | 50.1µM* | 22.4µM* | 89.1µM* | 1.6%
O=c1[nH]c(O)c(/C=C2\C=Nc3ccc(Br)cc32)[nH]1 | 26.4% | u | 20µM* | -13.0% | 2.2%
CCOc1cc(CNc2ccc(N(C)C)cc2)cc(Br)c1OCC(=O)NC(C)(C)C | 8.91µM* | -6.0% | -22.7% | -11.8% | 5.6%
COc1ccc(-n2c(Cc3cccn3C)nnc2SCC(=O)NCc2ccco2)cc1 | u | -6.5% | 39.8µM* | u | 2.6%
O=C1/C(=C\c2ccc(O)cc2)SC(=S)N1Cc1ccccc1 | u | -11.9% | u | -26.5% | 6.4%
Cc1cc(C(F)(F)F)n2[nH]c(=O)c(N=Nc3ccccc3)c2n1 | 39.8µM* | 12.3% | -19.9% | u | 9.9%
O=C(CCCCCNC(=O)c1ccccc1)N/N=C/c1ccco1 | u | -4.6% | 15.8µM* | -14.1% | 39.8µM*
COC(=O)Cc1c(C)c2ccc3c(c2oc1=O)CN(Cc1ccccc1OC)CO3 | 13.9% | -11.6% | 6.8% | 19.9% | 4.9%
O=C1CN(S(=O)(=O)c2cc(C(=O)O)ccc2Cl)c2ccccc2N1 | u | 50.1µM* | 50.1µM* | -8.5% | 9.3%[0.0935 µM]
COc1cc(/C=C2/SC(=O)NC2=O)ccc1Oc1ccc([N+](=O)[O-])cc1[N+](=O)[O-] | u | 50.1µM* | 70.8% | 0.0% | -1.2%
O=S(=O)(Cc1cc(NCc2ccccc2)nc(-c2ccccn2)n1)c1ccccc1 | 22.4% | -6.4% | 4.7% | -13.1% | 7.0%
O=C1NN(c2ccc(F)c(Cl)c2)C(=O)/C1=C\c1cccc(OC(=O)c2cccs2)c1 | u | 20µM* | u | u | 7.0%
O=C(N/N=C/c1ccc(OC(=O)c2cccs2)cc1)c1cccc(F)c1 | -15.4%[58.9 µM] | -26.3% | 8.91µM* | -23.9% | -13.7%
COc1ccc(CN(CCCN)c2ccc(Br)cn2)cc1 | 18.3% | x | x | -17.0% | x
CC1CCN(C2=NN3C(=N)/C(=C\c4ccc(OC(=O)c5ccco5)cc4)C(=O)N=C3S2)CC1 | u | u | -0.7% | u | x
COc1ccc(NC(=O)C2=CC(c3cccs3)=NS(=O)(=O)N2C)cc1 | 18.5% | -3.7% | 31.6µM*! | 5.2% | -2.9%
O=C(c1ccc2c(c1)N(Cc1cccc(F)c1)C(=O)c1ccccc1S2)N1CCOCC1 | u | u | 50.1µM* | -16.4%[60.1 µM] | 0.9%
SMILES | POLI inh | Pol eta inh | POLB inh | Pol kappa inh | TDP1 block
O=C(/C=C/c1ccco1)Nc1ccc2nc3n(c(=O)c2c1)CCCC3 | 70.8µM* | 16.5% | -20.6% | -6.9% | 5.4%
COc1ccc(-c2csc(NC(=O)CC(NC(C)=O)c3ccccc3)n2)cc1OC (centres undefined) | 10.5% | -7.3% | -70.6% | -13.4% | 79.4µM*
CCOC(=O)c1c(-c2ccco2)csc1NC(=O)COC(=O)c1cnccn1 | 22.4µM* | 22.4µM* | x | u | u
CN(Cc1ccco1)c1ncnc2ccc(-c3ccccc3Cl)cc12 | 0.9% | -14.2% | x | -2.5% | 4.2%
Cc1csc(N2CCN(c3cc4c(cc3Cl)nc(-c3ccncc3)n4CCCN3CCCC3)CC2)n1 | 2.5% | -14.7% | 12.1% | -6.4% | x
COc1ccccc1N1CCN(CCn2c(=O)c3c(c4ccccc4n3C)n(C)c2=O)CC1 | x | x | x | 5.9%[19.4 µM] | 4.9%
Cc1cnc2c(C)cccc2c1C | -2.5% | x | x | 0.0% | x
O=C1/C(=C\c2ccco2)SC(=S)N1c1ccc(O)cc1 | u | -12.5% | 20µM* | -23.9% | 5.1%
CCNc1ccc(Br)cc(C(=O)/C=C/c2ccc3c(c2)OCO3)c1=O | 3.98µM* | 11.2µM* | 20µM* | u | -13.3%
Oc1ccccc1C1=Nc2ncnn2C(c2ccc(F)cc2)C1 (centres undefined) | 1.9% | u | 31.6µM* | -7.5% | -6.8%
CCCCC[C@H](O)/C=C/C=C\CCCCCCCC(=O)O | x | x | x | 2.7%[19.4 µM] | 7.3%
O=C(O)C1CCN(C(=O)CCc2ccccc2)CC1 | 188.7% | -16.6% | 50.1µM* | -1.9% | 0.0%
O=C(Nc1ccc(S(=O)(=O)Nc2nccs2)cc1)c1cc(-c2ccccc2Cl)nc2ccccc12 | u | 28.2µM* | u | -13.4% | 12.4%
N#C/C(=C/c1cccn1-c1cccc(C(=O)O)c1)c1ccc(F)cc1 | 25.1µM* | 25.1µM* | 31.6µM* | u | x
COc1cccc(OC)c1C(=O)Nc1cccc(-c2nc3cc(C)cc(C)c3o2)c1 | -7.3% | -0.8% | 0.3% | 2.0% | 1.9%
O=C1C=C(c2ccccc2)OC(c2ccccc2)O1 (centres undefined) | 116.2% | -24.3% | 11.2µM* | -20.3% | 0.0%
O=C(NCC1CCCO1)c1cc(-c2ccncc2)nc2ccccc12 (centres undefined) | 6.8% | -9.8% | x | -13.8% | 5.8%
Cc1ccc(CC(=O)Nc2ncc([N+](=O)[O-])s2)cc1 | -8.5% | -1.1% | -16.9% | -3.3% | 0.0%
C=Cc1ccc(Cn2c(SCC(=O)N3CCN(c4ccc(F)cc4)CC3)nc3ccccc32)cc1 | 36.8% | -15.9% | 2.1% | 10.7% | -3.9%
COC(=O)C1=C(C)N(Cc2ccccc2)C(=NCc2ccc(OC)cc2)N[C@H]1c1ccc(Br)cc1 | x | x | 0.3% | x | x
CCOc1ccc(N(Cc2cc3cc(C)ccc3[nH]c2=O)C(=O)c2cccc(Cl)c2)cc1 | 33.9% | -17.2% | 14.4% | 15.7% | -2.5%
